# Source: PubChem BioAssay AID504465 (National Center for Advancing Translational Sciences (NCATS), 2011)
# Among all 2,100 compounds or so, about 210 (10%) were called active. Not shown: some 53% with an inconclusive outcome. The list shows a part of the results. Unmarked numbers belong to inactive results. Calls follow the shape of the dose curve; as a rule, active = well fitted inhibition curve with a large enough effect; inconclusive = small, poorly fitted or top-dose-only effect, or effect the other way; inactive = no such curve, though single readings can be large or run the other way.
# Assay: IN Cell qHTS Assay for Inhibitors of the mTORC1 Signaling Pathway in MEF (Tsc2-/-, p53-/-) Cells: Sytravon; also: nearly all actives have a fitted effect of over 60% in size
# Conditions: phospho-rpS6 immunofluorescence, 24 h; series mostly up to 38.3 µM; activity, negative = inhibition: at the top concentration
# Method in brief: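 Immunofluorescence of rpS6 phosphorylation (Ser235/236) in mouse embryonic fibroblasts lacking Tsc2 and p53, after 24 h compound exposure; Hoechst-normalized signal imaged, each well scored as % active cells relative to rapamycin (7.5 nM) and DMSO controls.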
# Potency is read from the fitted curve at half-maximal effect.
SMILES,"activity, negative = inhibition",Potency
COc1ccc(NC(=O)CCCN2C(=O)CCn3nc(-c4cn(C)c5ccccc45)cc32)cc1,0.526%,–
CCCCS(=O)(=O)c1oc(-c2ccc(F)cc2)nc1S(=O)(=O)c1ccc(C)cc1,–,6.56 µM (active)
Cc1cc(C)cc(NC(c2cccc(Cl)c2)c2nnc(-c3ccccc3)o2)c1 (configuration not stated),20.8%,–
COc1cc2c(cc1OC)n(CC(=O)c1ccc(F)cc1)c(=O)n1nc(CCn3nc(C)cc3C)nc21,-8.82%,–
Cc1ccc(NC(=O)c2cc(S(=O)(=O)NC3CCCCC3)ccc2F)cc1Cl,6.25%,–
COc1cccc(NS(=O)(=O)c2ccc3c(c2)CCCN3C(=O)C2CCC2)c1,-3.21%,–
CCOC(=O)c1cc(-c2ccccc2)n(CCC(=O)Nc2ccc(C(F)(F)F)cc2)c1C,0%,–
COC(=O)c1scc(-c2ccc(C)cc2)c1S(=O)(=O)Nc1cc(Cl)ccc1C,-2.27%,–
COc1cc(NS(=O)(=O)c2cc(Br)cc3c2N(C(=O)C2CC2)CC3)cc(OC)c1,0%,–
O=C(NCCCc1nc2ccccc2n1Cc1ccc(Cl)cc1)c1ccco1,-10.8%,–
Cc1ccccc1Nc1c(-c2c[nH]c3ccccc23)nc2cccc(C)n12,-70%,–
CCC1CN(C(=O)NCc2cccc(OC)c2)c2cc(Cl)ccc2O1 (configuration not stated),-9.57%,–
COc1cccc(C(=O)CC2(O)C(=O)N(Cc3ccccc3)c3ccccc32)c1 (configuration not stated),-15.2%,–
CC(C)(C)c1ccc(OCC(=O)NCC2(N3CCOCC3)CCCCC2)cc1,-38.2%,–
CCOC(=O)CN1C(=O)C(O)(CC(=O)c2cc(OC)ccc2OC)c2ccccc21 (configuration not stated),46%,–
Cc1ccc(-n2c(SCc3nc(-c4ccccc4C)no3)nnc2-c2ccncc2)cc1C,-7.02%,–
CCOc1ccc(NC(=O)c2nc(S(=O)(=O)Cc3ccccc3F)ncc2Cl)cc1,–,3.69 µM (active)
Cc1ccc(NC(=O)c2c(C)oc3ccc(O)c(CN(C)Cc4ccccc4)c23)c(C)c1,-15.8%,–
COc1ccc(C)cc1NC(=O)C(NS(=O)(=O)c1cccs1)c1ccccc1 (configuration not stated),-19.2%,–
CCOC(=O)c1cc(-c2ccc(C)cc2)n(CC(=O)Nc2ccccc2F)c1C,–,14.7 µM (active)
O=C(CC1(O)C(=O)N(CCc2ccccc2)c2ccc(Br)cc21)c1ccccc1O (configuration not stated),–,20.7 µM (active)
CCCN(CCC)CC(O)Cn1cc(/C=C/C(=O)c2ccc(OCC)cc2)c2ccccc21 (configuration not stated),–,14.7 µM (active)
COc1ccc(C(=O)Nc2cc(-c3nc4ccccc4s3)ccc2OC)cc1,-10.3%,–
COc1ccc(Cl)cc1NC(=O)c1c(NCc2cccs2)sc2c1CCC(C)C2 (configuration not stated),0%,–

SMILES,"activity, negative = inhibition",Potency
COc1ccc(CC(=O)Nc2sc3c(c2C(=O)Nc2ccccc2)CCCCC3)cc1,–,9.27 µM (active)
Cc1ccc(-c2nc3ccc(Cl)cn3c2Nc2ccccc2C)s1,6.27%,–
COc1cccc(-c2noc(CCCC(=O)NCc3ccco3)n2)c1,-11.3%,–
COc1cc2cc(CNc3ccc(C)cc3)c(=O)n(CC(=O)Nc3ccc(F)cc3F)c2cc1OC,-16.6%,–
CCn1cc2nc(SCC(=O)Nc3cccc(Cl)c3C)n(Cc3ccc(Cl)cc3)c(=O)c2n1,-2.07%,–
Cc1ccccc1C(=O)Nc1cccc(OCc2cc(=O)n3cccc(C)c3n2)c1,-3.41%,–
COc1ccc(Nc2c3c(nc4nncn24)CCC3)cc1OC,-7.07%,–
Cc1ccccc1S(=O)(=O)Cc1ccc(C(=O)N2CCN(c3cccc(Cl)c3)CC2)o1,-13.2%,–
Cc1ccc(CN2C(=O)c3ccccc3Sc3ccc(C(=O)NCCCN4CCOCC4)cc32)cc1,–,16.5 µM (active)
CCc1ccc(Sc2cc(C(=O)NCCCN3CCC(C)CC3)c3ccccc3n2)cc1,6.25%,–
CCc1cccc(NC(=O)c2oc3ccc4c(c3c2C)C(=O)CC(C)(C)O4)c1,-21.1%,–
O=C(CSc1nccn1-c1ccc(Cl)cc1)Nc1ccc(Cl)c(Cl)c1,-14.3%,–
Cc1nn(C(C)C(=O)NC2CCC(C)CC2)c(=O)c2c1sc1ccccc12 (configuration not stated),–,5.21 µM (active)
COc1ccc(-c2ccc(CCC(=O)O)n2-c2cc(Cl)ccc2O)cc1,-13.7%,–
COc1ccc(CNCCC(c2ccc(C)cc2)c2ccco2)cc1 (configuration not stated),-100%,–
CCOc1ccc(CNC(=O)CCCc2cn(C)c3ccccc23)cc1OC,6.25%,–
O=C(Nc1ccc(C(F)(F)F)cc1)C1CCCN(S(=O)(=O)c2cccc3cccnc23)C1 (configuration not stated),-23.6%,–
Cc1cc(NC(=O)C2CCC(CNS(=O)(=O)c3ccc(Br)s3)CC2)ccc1Br (configuration not stated),-23%,–
COC(=O)c1ccc([C@H]2Nc3ccc(S(=O)(=O)Nc4ccc(F)cc4)cc3[C@H]3C=CC[C@H]32)cc1,-20.2%,–
Cc1ccc(CNCc2c(C(=O)O)n(Cc3ccc(C)cc3)c3cc(C)ccc23)cc1,-13.3%,–
CC1=C(C(=O)OCC2CCCCC2)C(c2ccc(Cl)cc2)CC(=O)N1 (configuration not stated),14.2%,–
COc1ccc(CCNC(=O)C(C)n2nc(C)c3sc4ccccc4c3c2=O)c(OC)c1 (configuration not stated),–,4.65 µM (active)
CCN1CCc2c(sc(NC(=O)CSc3ccccc3)c2-c2nc3ccccc3s2)C1,0.735%,–
